Some test systems named below: HCT-15 colon; HT29 colon; SNB-75 CNS; SNB-19 CNS; U251 CNS; PC-3 prostate; SK-MEL-5 melanoma; UACC-62 melanoma; LOX IMVI melanoma; SK-MEL-28 melanoma; SK-MEL-2 melanoma; EKVX NSCLC; SN12C renal; UO-31 renal; TK-10 renal; ACHN renal; CAKI-1 renal; A498 renal; CCRF-CEM leukemia; MOLT-4 leukemia.
What all share (assay): NCI-60 one-dose screen, 48 h (100 = growth as untreated, 0 = no growth, -100 = all killed)
Conditions in all cases: 10 µM unless noted

About 83,000 compounds went through this panel and 20% of them were active in at least one assay; those are over-represented in the sample as a whole.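 Activity criterion: percent growth below 10, measured after cells in 96-well plates were exposed to a single compound concentration for 48 hours.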 Values without a mark were called inactive. Calls of active or inactive are those of the source.

On to `COc1ccc(-c2nc3c(ncc4ccc(=O)[nH]c43)s2)cc1`, for which the growth was 73.6% in the experiment with HCT-15 colon; 81.1% with HT29 colon; 102% in the experiment on SNB-75 CNS; 105% with SNB-19 CNS; 81.6% in the experiment with U251 CNS; 83.4% with PC-3 prostate. Further, the growth is 74.3% with SK-MEL-5 melanoma; 88.1% with UACC-62 melanoma; 52% with LOX IMVI melanoma; 87.6% with SK-MEL-28 melanoma; 106% with SK-MEL-2 melanoma; 63.8% in the experiment with EKVX NSCLC. Besides, the growth in the experiment on SN12C renal was 78.2%; in the experiment on UO-31 renal, 72.1%; with TK-10 renal, 73.8%; in the experiment with ACHN renal, 59.9%; in the experiment with CAKI-1 renal it was 67.6%; with A498 renal it was 42.3%. Further, the figures for the growth with CCRF-CEM leukemia and with MOLT-4 leukemia were 72.6% and 31.8%, respectively.

Consider `CCOC(=O)c1c2c(n3cccc(F)c13)C(=O)c1ncccc1C2=O`, for which the growth with HCT-15 colon was 12.7%; in the experiment on HT29 colon, 8.73% (active); in the experiment on SNB-75 CNS, 28.7%; in the experiment with SNB-19 CNS, 11.3%; with U251 CNS, -35.5% (active); with PC-3 prostate, 13.7%. For the same molecule, the growth with SK-MEL-5 melanoma was -23% (active); with UACC-62 melanoma, -33.4% (active); in the experiment with LOX IMVI melanoma, -20.9% (active); with SK-MEL-28 melanoma it was 37.4%; in the experiment with SK-MEL-2 melanoma, 72.4%; in the experiment with EKVX NSCLC, 27.7%. Also, the growth was 25.6% with SN12C renal; -28.5% (active) in the experiment with UO-31 renal; 36.8% in the experiment with TK-10 renal; 7% (active) in the experiment on ACHN renal; 14.4% in the experiment with CAKI-1 renal; 24% in the experiment on A498 renal.

Regarding `Cc1ccc(CNc2ccc3nc(CCC4CCCCC4)[nH]c3c2)cc1`, the growth in the experiment with HCT-15 colon is 12.7%; in the experiment with HT29 colon, 9.91% (active); in the experiment with SNB-75 CNS, 79.7%; with SNB-19 CNS it was 58.4%; in the experiment with U251 CNS, 29.8%; in the experiment with PC-3 prostate, 38.5%. Moreover, the growth in the experiment with SK-MEL-5 melanoma was -19.5% (active); with UACC-62 melanoma, 32.9%; in the experiment with LOX IMVI melanoma, 50.1%; in the experiment with SK-MEL-28 melanoma, 38.5%; in the experiment on SK-MEL-2 melanoma, 58.8%; with EKVX NSCLC, 53.4%. In addition, the growth in the experiment with SN12C renal is 45.7%; with UO-31 renal it was 23.8%; in the experiment with TK-10 renal it was 54.8%; in the experiment with ACHN renal it was 47.8%; in the experiment with CAKI-1 renal, 35.8%; with A498 renal, 57.5%. For the same molecule, in the experiment with CCRF-CEM leukemia, the growth is 39.9%.

For `COC1=CC(c2ccc[nH]2)=N/C1=C\c1[nH]c(C)c(C(=O)OC(C)C)c1C`, the growth is -30.1% (active) in the experiment on HCT-15 colon; -11.6% (active) with HT29 colon; -15.7% (active) with SNB-75 CNS; 21.1% in the experiment on SNB-19 CNS; -26.7% (active) in the experiment on U251 CNS; 8.84% (active) in the experiment on PC-3 prostate. Moreover, the growth was -99.5% (active) in the experiment on SK-MEL-5 melanoma; -62.9% (active) in the experiment with UACC-62 melanoma; -92.4% (active) in the experiment on LOX IMVI melanoma; -54.5% (active) with SK-MEL-28 melanoma; -61.6% (active) in the experiment on SK-MEL-2 melanoma; -41.9% (active) with EKVX NSCLC. For the same molecule, the growth is -2.47% (active) in the experiment on SN12C renal; -87.5% (active) with UO-31 renal; 3.42% (active) in the experiment on TK-10 renal; -82.9% (active) with ACHN renal; -32.4% (active) in the experiment with CAKI-1 renal; -37.8% (active) with A498 renal. Moreover, the growth with CCRF-CEM leukemia was 13.5%; with MOLT-4 leukemia, -5.6% (active).

`O=C1c2c(c3c4ccccc4[nH]c3c3ccc4ccccc4c23)C(=O)N1CCN1CCOCC1`: the growth was 20.6% in the experiment on HCT-15 colon; 35.6% in the experiment on HT29 colon; 63.7% in the experiment with SNB-75 CNS; 56% with SNB-19 CNS; 32.3% in the experiment with U251 CNS; 35.1% in the experiment on PC-3 prostate. Also, the growth is 37.4% with SK-MEL-5 melanoma; 38.7% in the experiment on UACC-62 melanoma; 27.2% in the experiment with LOX IMVI melanoma; 73.9% in the experiment on SK-MEL-28 melanoma; 69.9% in the experiment with SK-MEL-2 melanoma; 61.8% in the experiment with EKVX NSCLC. Besides, the growth in the experiment on SN12C renal was 30.2%; in the experiment with UO-31 renal, 27.6%; in the experiment with TK-10 renal, 71.2%; with ACHN renal it was 15.3%; in the experiment with CAKI-1 renal, 32.8%; in the experiment on A498 renal it was 61.4%. The growth with CCRF-CEM leukemia was 10.9%.

On to `CCCCCN1C(=O)/C(=c2\sc3n(c2=O)C2C(NN=3)N(CC)C(=O)N2CC)c2ccccc21` (configuration not stated), for which the growth with HCT-15 colon is 1.05% (active); in the experiment with HT29 colon it was -57.1% (active); in the experiment with SNB-75 CNS, -51.5% (active); in the experiment with SNB-19 CNS, -1.3% (active); in the experiment with U251 CNS, -83.4% (active); in the experiment with PC-3 prostate it was -20.2% (active). The growth in the experiment with SK-MEL-5 melanoma is 16.8%; in the experiment on UACC-62 melanoma, 10.7%; in the experiment with LOX IMVI melanoma, -43.5% (active); in the experiment with SK-MEL-28 melanoma it was 19.2%; in the experiment with SK-MEL-2 melanoma, 21.3%; with EKVX NSCLC, 26.3%. Further, the growth in the experiment on SN12C renal was -50.5% (active); in the experiment on UO-31 renal it was -40.8% (active); in the experiment on TK-10 renal it was 19.9%; with ACHN renal, 2.83% (active); in the experiment with CAKI-1 renal it was 7.55% (active); with A498 renal it was -27.8% (active). The growth in the experiment with CCRF-CEM leukemia was -15.6% (active).

`Nc1nc(N)c(-c2ccc(Cl)c(Cl)c2)c(CBr)n1`: the growth with HCT-15 colon was 43%; in the experiment on HT29 colon it was 34.2%; in the experiment on SNB-75 CNS, 95%; with SNB-19 CNS it was 94%; with U251 CNS it was 65.4%; in the experiment on PC-3 prostate, 65.2%. The growth with SK-MEL-5 melanoma was 62.6%; in the experiment with UACC-62 melanoma, 57%; in the experiment on LOX IMVI melanoma it was 34.9%; in the experiment on SK-MEL-28 melanoma, 103%; in the experiment with SK-MEL-2 melanoma it was 87.6%; in the experiment on EKVX NSCLC, 85.3%. The growth in the experiment on SN12C renal is 79.2%; with UO-31 renal, 88.7%; in the experiment with TK-10 renal, 83.6%; in the experiment with ACHN renal it was 68.4%; with CAKI-1 renal, 82.3%; in the experiment on A498 renal, 89.9%.

In the case of `COc1ccc(C2=Nc3c(N)nc(N)nc3NC(c3cccc(Nc4ccnc5cc(C(F)(F)F)ccc45)c3)C2)cc1` (configuration not stated), the growth in the experiment on HCT-15 colon is 36.6%; in the experiment with HT29 colon, 30.4%; in the experiment with SNB-75 CNS it was 65.6%; in the experiment with SNB-19 CNS it was 73.1%; in the experiment with U251 CNS, 60.4%; in the experiment with PC-3 prostate, 48.4%. Moreover, the growth in the experiment with SK-MEL-5 melanoma was 61.4%; in the experiment on UACC-62 melanoma, 88.9%; with LOX IMVI melanoma, 65.3%; with SK-MEL-28 melanoma, 91.5%; in the experiment with SK-MEL-2 melanoma, 75.5%; with EKVX NSCLC, 72.3%. The growth in the experiment on SN12C renal is 75.7%; with UO-31 renal, 70%; with TK-10 renal, 108%; in the experiment on ACHN renal, 96.4%; in the experiment on CAKI-1 renal it was 60.7%; in the experiment on A498 renal, 84.7%. Also, the growth in the experiment on CCRF-CEM leukemia is 53.9%.

(Values after PubChem BioAssay (NCI).)
